# Values joined by “and” are separate entries in the source; they are usually repeats but may differ in a detail not shown here. Equal values may be shown once. A number with no mark means an inactive call. Records with an inconclusive call do not appear. Where a call stands in place of a potency, no number is given. Active and inactive are the calls of the source. Unless noted, calls follow the shape of the dose curve; as a rule, active = well fitted curve in the direction sought with a large enough effect; inconclusive = small, poorly fitted or top-dose-only effect, or another doubt; inactive = no such curve, though single readings can be large; an effect the other way counts as inactive or inconclusive.
# Columns and labels:
# [1] = target: Nuclear receptor ROR-gamma (Homo sapiens) (UniProt P51449); assay: qHTS assay for small molecule antagonists of the retinoid-related orphan receptor gamma (ROR-gamma) signaling pathway (AID 651802);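 also: CHO cells with doxycycline-induced ROR-gamma expression; series mostly up to about 92 µM; nearly all actives have a fitted effect of over 60% in size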
# Sequence of Nuclear receptor ROR-gamma (Homo sapiens) (P51449 whole entry, looked up): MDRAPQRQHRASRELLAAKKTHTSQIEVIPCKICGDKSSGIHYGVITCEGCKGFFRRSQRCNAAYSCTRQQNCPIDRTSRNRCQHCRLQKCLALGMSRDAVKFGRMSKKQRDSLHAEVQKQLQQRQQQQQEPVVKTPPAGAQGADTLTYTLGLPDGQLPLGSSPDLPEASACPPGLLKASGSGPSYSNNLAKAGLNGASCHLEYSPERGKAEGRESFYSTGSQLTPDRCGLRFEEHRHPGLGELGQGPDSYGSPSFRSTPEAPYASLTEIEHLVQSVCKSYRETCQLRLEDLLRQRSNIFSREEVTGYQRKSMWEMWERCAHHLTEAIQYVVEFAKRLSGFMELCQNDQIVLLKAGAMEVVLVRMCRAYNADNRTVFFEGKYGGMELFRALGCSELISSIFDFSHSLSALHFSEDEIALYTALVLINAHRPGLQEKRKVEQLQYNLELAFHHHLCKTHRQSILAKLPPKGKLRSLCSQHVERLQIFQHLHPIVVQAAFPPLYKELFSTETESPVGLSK
# How it was run: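 Antagonism is scored as a fall in luminescence from a RORE-luciferase reporter in CHO cells expressing ROR under a TET-inducible promoter, measured 16hr after doxycycline induction in the presence of compound.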
# [2] = qHTS assay for small molecule agonists of the antioxidant response element (ARE) signaling pathway measured by Nrf2-dependant transcriptional activity (AID 720636; active = well fitted curve in the direction sought with a large enough effect in the repeat runs; an effect the other way counts as inactive or inconclusive;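 also: HepG2 cells with an ARE-driven luciferase reporter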)
# How it was run: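 Cells: ARE-luc HepG2 with Nrf2-responsive luciferase. Medium contained 1% dialyzed FBS. Compound exposure lasted 16 hr at 37 C and 5% CO2, followed by ONE-Glo luciferase detection.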
# [3] = qHTS assay for small molecule antagonists of the retinoid-related orphan receptor gamma (ROR-gamma) signaling pathway - cell viability counter screen (AID 720652; active = well fitted curve in the direction sought with a large enough effect in the repeat runs; an effect the other way counts as inactive or inconclusive;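 also: CHO reporter cells with doxycycline-induced ROR-gamma expression; series mostly up to about 92 µM; compound exposure lasted 16 hr before ATP read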)
# How it was run: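 Cytotoxicity is quantified via intracellular ATP (CellTiter-Glo luminescence) in doxycycline-induced CHO ROR response element-luciferase reporter cells treated with compound for 16 hr at 37 C, 5% CO2.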
# [4] = qHTS assay for small molecule agonists of the antioxidant response element (ARE) signaling pathway measured by Nrf2-dependant transcriptional activity - cell viability counter screen (AID 720653; active = well fitted curve in the direction sought with a large enough effect in the repeat runs; an effect the other way counts as inactive or inconclusive); details: ARE-bla HepG2 viability, CellTiter-Glo ATP luminescence, 16 h; max response: hits give low values
# How it was run: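 ARE-bla HepG2 cells (2,000/well) rested 5 hrs at 37C/5% CO2, then exposed to compounds in DMSO for 16 hrs. Viability was read in the same wells as intracellular ATP by luminescence, 30 min at room temperature after reagent addition.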
# [5] = target: Tyrosine-protein kinase Yes (Homo sapiens) (UniProt P07947); assay: qHTS for small molecule inhibitors of Yes1 kinase: Primary Screen (AID 686947); also: nearly all actives have a fitted effect of over 60% in size; also: potency is read from the fitted curve at half-maximal effect
# Sequence of Tyrosine-protein kinase Yes (Homo sapiens) (P07947 whole entry, looked up): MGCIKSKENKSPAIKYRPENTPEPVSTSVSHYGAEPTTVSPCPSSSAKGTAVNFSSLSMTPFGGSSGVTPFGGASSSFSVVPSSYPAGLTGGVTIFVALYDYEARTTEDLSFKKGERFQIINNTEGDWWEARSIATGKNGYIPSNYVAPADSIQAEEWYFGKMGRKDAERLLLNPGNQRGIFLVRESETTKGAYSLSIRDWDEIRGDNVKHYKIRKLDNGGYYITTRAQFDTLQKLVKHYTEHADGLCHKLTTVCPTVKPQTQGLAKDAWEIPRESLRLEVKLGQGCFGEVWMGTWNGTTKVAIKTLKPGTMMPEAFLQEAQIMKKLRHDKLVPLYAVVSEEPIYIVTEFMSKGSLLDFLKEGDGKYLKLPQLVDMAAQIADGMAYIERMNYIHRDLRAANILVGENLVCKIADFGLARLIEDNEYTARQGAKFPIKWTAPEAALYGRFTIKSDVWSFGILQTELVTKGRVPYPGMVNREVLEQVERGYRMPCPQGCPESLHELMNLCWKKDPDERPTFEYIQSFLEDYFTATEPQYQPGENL
# How it was run: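 ADP-Glo luminescence readout; final 4 nM Yes1, 0.1 mM ATP, 0.3 mg/mL poly(E4Y), Tris pH 7.5, MgCl2, DTT, Brij-35. 20 min compound preincubation, 60 min reaction at RT. Normalized to DMSO wells with and without enzyme.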
# [6] = qHTS for small molecule inhibitors of Yes1 kinase: Counter Assay (AID 686950);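 also: no kinase present so only ADP-Glo detection of a fixed ADP amount is tested; luminescence from ADP-Glo reporting ADP in a fixed ATP and ADP mixture; series mostly up to about 77 µM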
# How it was run: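 Enzyme-free ADP-Glo interference check: compounds were preincubated 20 min in buffer, then an ATP/ADP mix (0.08 mM ATP, 0.02 mM ADP final) was added for 60 min at room temperature before two-step ADP-Glo luminescence detection.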
# [7] = target: Arylsulfatase A (Homo sapiens) (UniProt P15289); assay: qHTS screen for enhancers of Arylsulfatase A (ASA1): LOPAC Validation Assay (AID 720538)
# Sequence of Arylsulfatase A (Homo sapiens) (P15289 whole entry, looked up): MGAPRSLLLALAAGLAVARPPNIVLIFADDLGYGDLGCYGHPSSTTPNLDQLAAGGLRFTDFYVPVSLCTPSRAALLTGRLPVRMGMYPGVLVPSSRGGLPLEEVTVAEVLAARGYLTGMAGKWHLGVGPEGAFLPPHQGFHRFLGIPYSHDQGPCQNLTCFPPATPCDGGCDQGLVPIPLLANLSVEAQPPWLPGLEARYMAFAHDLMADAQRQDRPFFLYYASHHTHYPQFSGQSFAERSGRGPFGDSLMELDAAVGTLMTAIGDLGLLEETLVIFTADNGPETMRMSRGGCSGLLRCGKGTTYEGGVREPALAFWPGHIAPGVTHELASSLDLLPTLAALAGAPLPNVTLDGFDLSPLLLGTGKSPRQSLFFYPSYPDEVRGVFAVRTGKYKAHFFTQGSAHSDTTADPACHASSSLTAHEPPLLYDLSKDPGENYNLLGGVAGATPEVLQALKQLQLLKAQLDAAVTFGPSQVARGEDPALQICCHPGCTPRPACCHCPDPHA
# How it was run: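 Enhancer assay in patient-derived MLD fibroblasts carrying ASA-I179S: 48 h compound exposure at 37 C, then 14 h room-temperature pNCS turnover (0.5 mM final) in lysis buffer. Read by fluorescence at 525/598 nm after NaOH stop.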
# [8] = qHTS for compounds that reverse cellular toxicity of Amyloid beta (A-beta) peptide in yeast: LOPAC Validation Assay (AID 720559)
# How it was run: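 Rescue of A-beta toxicity was scored as yeast growth by 600 nm absorbance after 48 hr at 30 C with compound. Normalization used DMSO (negative) and equimolar ferric chloride plus clioquinol (positive).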
# [9] = qHTS for Activators of Parkin Expression: LOPAC Validation Assay (NLuc Reporter) (AID 720572)
# How it was run: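 Neuronal line stably carrying a FLuc/NLuc coincidence reporter under the Parkin promoter, seeded 24 h, then dosed in 7-point series for 24 h at 37 C. NLuc luminescence read after FLuc; normalized to DMSO and positive control (100%).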
# [10] = qHTS for Activators of Parkin Expression: LOPAC Validation Assay (FLuc Reporter) (AID 720573)
# How it was run: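 FLuc signal from Parkin-promoter coincidence reporter neuronal cells, normalized to DMSO and positive control (100%). Cells (1,500/well) pre-incubated 24 h, then exposed to LOPAC compounds in 7-point dose response for 24 h at 37 C, 5% CO2.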
smiles,measurement,setting,value
CCCc1cc(=O)[nH]c(=S)[nH]1,outcome,[1],inactive
same,Potency,[2],inactive
same,outcome,[3],inactive
same,max response,[4],-7.93% and 7.26%
C[C@@H](N)C1CCC(C(=O)Nc2ccncc2)CC1 (some centres not stated),Potency,[5],inactive
same,outcome,[6],inactive
same,Potency,[7],inactive
same,outcome,[8],inactive
same,outcome,[9],inactive
same,Potency,[10],inactive
O=C(NOCC1CC1)c1ccc(F)c(F)c1Nc1ccc(I)cc1Cl,Potency,[5],inactive
same,outcome,[6],inactive
c1ccc2[nH]c(-c3cscn3)nc2c1,outcome,[1],inactive
same,outcome,[3],inactive
same,max response,[4],-11.8% and -19.5%
S=c1nc[nH]c2nc[nH]c12,Potency,[5],inactive
same,outcome,[6],inactive
NNc1nncc2ccccc12,Potency,[7],inactive
O=C(c1ccccc1)c1ccc2n1CCC2C(=O)O (configuration not stated),Potency,[7],inactive
same,outcome,[8],inactive
same,outcome,[9],inactive
O=c1cc(N2CCOCC2)oc2c(-c3ccccc3)cccc12,Potency,[7],inactive
same,outcome,[8],inactive
Cc1ccc(NC(=O)c2ccc(CN3CCN(C)CC3)cc2)cc1Nc1nccc(-c2cccnc2)n1,outcome,[6],inactive
NCCCCNCCCN,Potency,[7],inactive
same,outcome,[8],inactive
same,outcome,[9],inactive
same,Potency,[10],inactive
Cc1cccc(-c2[nH]ncc2-c2ccc3ncccc3n2)n1,Potency,[5],2.92 µM (active) and 2.23 µM (active)
same,outcome,[6],inactive
OC(CN1CCN(c2cccc(Cl)c2)CC1)C(c1ccccc1)c1ccccc1 (configuration not stated),Potency,[7],inactive
same,outcome,[8],inactive
same,outcome,[9],inactive
same,Potency,[10],inactive
CCN(CCO)CCCC(C)Nc1ccnc2cc(Cl)ccc12 (configuration not stated),Potency,[5],inactive
same,outcome,[6],inactive
NS(=O)(=O)c1cc(C(=O)O)c(NCc2ccco2)cc1Cl,outcome,[1],inactive
same,Potency,[5],inactive
same,outcome,[6],inactive
same,Potency,[2],inactive
same,outcome,[3],inactive
same,max response,[4],0.113% and -9.05%
